Compound activity from PubChem.
PKA-R1A activ – activators of PKA-R1A holoenzyme, primary screen, biochemical, fluorescence polarization, Cy5-IP20, bovine R1A, mouse PKAc; hit rate 0.083% among 340,000; PKA-R1A dissociation; scaled: DMSO 0%, 113 µM cGMP 100%; cAMP-dependent protein kinase type I-alpha regulatory subunit (Bos taurus) + …; activation, % at 11.4 µM;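 active = percent activation above the mean of all tested compounds plus 3 SD, cut at about 19% in these data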;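 note: higher means more PKAc released from R1A so a rise in polarization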
PKA-R2B activ – activators of PKA-R2B holoenzyme, primary screen, biochemical, fluorescence polarization, Cy5-IP20, human; PKA-R2B holoenzyme dissociation; R2B truncated from residue 108, S112A mutant; 0% DMSO only, 100% 113 µM cGMP; activation, % at 11.4 µM; hit rate 0.079% among 340,000; AID 504700, 2011;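 active = activation above a cutoff set at the mean over all compounds plus 3 SD, cut at about 18% in these data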;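 note: higher means more holoenzyme dissociation and a rise in polarization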
Target sequence (P31323 whole entry, looked up, other chains not shown, the tested form may be a part): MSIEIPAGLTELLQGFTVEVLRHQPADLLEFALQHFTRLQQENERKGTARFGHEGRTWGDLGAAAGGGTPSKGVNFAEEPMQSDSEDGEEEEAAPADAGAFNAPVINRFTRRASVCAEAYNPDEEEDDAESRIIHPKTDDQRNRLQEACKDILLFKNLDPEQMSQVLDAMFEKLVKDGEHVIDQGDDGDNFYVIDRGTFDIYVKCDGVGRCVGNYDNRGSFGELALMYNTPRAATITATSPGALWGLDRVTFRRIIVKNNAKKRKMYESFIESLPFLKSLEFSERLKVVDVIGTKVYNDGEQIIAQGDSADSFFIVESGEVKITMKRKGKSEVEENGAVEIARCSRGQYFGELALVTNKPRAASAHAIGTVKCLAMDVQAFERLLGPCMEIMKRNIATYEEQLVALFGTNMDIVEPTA
bovine MsrA act – bovine MsrA enzyme activators, primary screen, biochemical, absorbance, HTS. hit rate 0.3% among 360,000. purified bovine MsrA, absorbance read-out. activation, % at 10.6 µM; in the data active = activation above about 7.5%;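 note: 0% = vehicle and 100% = reference activator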
MsrA inhibitor – bovine MsrA enzyme inhibitors, primary screen, biochemical, absorbance, HTS; purified bovine MsrA, absorbance read-out; Methionine sulfoxide reductase A (Bos taurus); hit rate 0.75% among 360,000; inhibition, % at 15.5 µM;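 note: 0% = vehicle wells with enzyme and 100% = reference inhibitor wells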
MsrA conf – bovine MsrA inhibitors, retest, confirmation, biochemical, absorbance, HTS. inhibition, % at 15.5 µM. AID 651822, 2012. shares compounds with MsrA inhibitor. purified bovine MsrA, absorbance read-out. hit rate 41% among 2,300;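 note: coupled to thioredoxin reductase with NADPH and selenocystamine and DMSO as substrate; 0% = vehicle only and 100% = full effect of reference inhibitor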
The depositor's hits bear a star; · = no result given. In the library only some 1.1% were active in any assay of this set; here they are far more common. Cut-off read from the data, not from the text of the source, unless noted: active = inhibition above about 4.5%; inactive = the rest.

SMILES	PKA-R1A activ	PKA-R2B activ	bovine MsrA act	MsrA inhibitor	MsrA conf
COc1c(F)cccc1C1=CC(=O)C[C@H](c2ccc3c(c2)OCO3)C1	-6.4	-1.9	-0.6	7.1*	3.1
COc1cc(/C=N/n2c(C)nc3ccccc3c2=O)ccc1O	0.9	-5.5	-3.1	5.4*	3.4
CN(C)N=Nc1nc2c(c(=O)n(C)c(=O)n2C)n1CC1CO1 (centres undefined)	·	·	-5.8	7.4*	5.9*
CC(=O)c1sc(NC(=O)c2cccnc2Cl)nc1C	10.2	-0.2	-4.7	5.0*	3.2
Cc1nc(C)c(C(=O)N/N=C/c2c[nH]c3ccccc23)s1	-5.1	-5.5	-2.2	·	·
COc1cc(/C=N/NC(=O)c2cc(-c3ccccc3)nc3ccccc23)ccc1O	-0.7	17.9	-2.5	5.0*	4.5
O=C(O)c1ccc(N2C(=O)c3cccc4c(C(=O)O)ccc(c34)C2=O)cc1	·	·	-3.7	5.5*	2.4
COC(=O)CC/C(O)=C1\C(=O)CC(C)(C)CC1=Nc1ccccc1OC	-2.2	-14.9	-1.4	1.1	·
Cc1ccsc1/C=N\NC(=O)c1ccc2c(c1)OCO2	1.6	-7.7	-0.3	5.1*	5.5*
CC1CC(C)CN(C(=O)c2cc3ccccc3o2)C1 (centres undefined)	-2.7	-0.6	-5.2	-1.1	·
COc1ccccc1NC=C1C(=O)OC(C)(C)OC1=O	4.0	-0.2	-12.3	5.5*	4.4
Cc1nc2ccccc2c(=O)n1/N=C/c1ccccc1	3.1	0.7	-1.3	-0.9	·
COCc1cc(N2CCN(C(=O)OC(C)(C)C)C[C@@H]2C)ccc1Br	·	·	·	-1.2	·
COc1ccc(-c2nnc(-c3ccc(N(C)C)cc3)o2)cc1	-9.0	-3.6	-7.8	0.6	·
CC1(C(=O)NS(=O)(=O)c2cccc(C#N)c2)CCN1C(=O)Cc1ccccc1Cl (centres undefined)	·	·	-0.7	1.1	·
COC(=O)C1CCN(Cc2ccc(OCCCN3CCN(c4ccc([N+](=O)[O-])cc4)CC3)cc2)CC1	1.0	-0.4	1.8	-0.5	·
Cc1noc(NS(=O)(=O)c2ccc(NC(=O)c3cnc4n(c3=O)CCS4)cc2)c1C	5.4	0.7	-5.0	6.9*	4.6*
O=c1[nH][nH]c2c1[C@H](c1ccc(Cl)cc1)O[C@H](C1CCCC1)C2	·	·	-4.1	1.7	·
N#Cc1cc([N+](=O)[O-])cnc1NCC(O)CO (centres undefined)	-3.1	-0.5	-4.2	5.4*	4.5
NS(=O)(=O)c1ccc2nc(NC(=O)c3ccc(Br)o3)sc2c1	-1.4	-0.1	-3.0	4.8*	5.7*
CC(=O)COc1c(-c2ccco2)oc2ccccc2c1=O	-2.5	0.6	-5.4	4.8*	4.3
Cc1cc(C(=O)N/N=C/c2ccc[nH]2)n[nH]1	-10.1	-10.9	-5.9	5.3*	4.1
CCN(CC)c1ccc(NC(=O)CCN2C(=O)c3ccccc3S2(=O)=O)c(C)c1	-7.8	-5.8	2.5	1.1	·
O=C1c2ccccc2C(=O)c2c1ncn2-c1ccccc1	-4.6	2.9	6.0	0.5	·
COc1cc(/C=N/Nc2cc(C)nc(NS(=O)(=O)c3ccccc3)n2)ccc1O	0.5	-4.7	-6.6	7.4*	6.9*
SMILES	PKA-R1A activ	PKA-R2B activ	bovine MsrA act	MsrA inhibitor	MsrA conf
CCNC(=S)N/N=C(\C)c1cc2ccccc2o1	-1.9	-8.8	-11.1	5.6*	6.3*
CCN(c1cccc(C)c1)S(=O)(=O)c1nnc(NC(=O)c2ccco2)s1	9.0	-1.1	-3.6	2.7	·
CCN(CC)C(=O)c1csc(Nc2cccc3ccccc23)n1	9.7	-1.4	-1.2	1.2	·
FC(F)(F)c1ccc(C2NCCc3sccc32)cc1 (centres undefined)	-7.7	-5.7	2.0	0.3	·
COc1ccc(-c2cnnc(N/N=C/c3ccc(O)c(OC)c3)n2)cc1	-8.2	-15.1	-13.6	6.4*	6.6*
CC12CN3CC(C)(CN(C1)C3c1ccc(Cl)cc1Cl)C2O (centres undefined)	-13.6	3.5	1.0	0.1	·
CSc1ccc(/C=C/C(=O)NC(=O)c2ccccc2O)cc1	-14.3	-10.1	-12.5	6.0*	4.7*
Cc1cc(-c2nc3ncccc3o2)ccc1N	-11.7	-1.5	-4.5	6.5*	6.6*
CC1CC(C)CN(C(=O)c2cc3cc(Br)cc(Br)c3o2)C1 (centres undefined)	-3.9	4.1	-5.6	5.4*	3.2
CCN(CC)c1ccc(NC2=C(Cl)C(=O)c3ccccc3C2=O)cc1	9.7	7.3	-3.5	·	·
CO[C@H]1CN(C)C(=O)c2cc(NC(=O)c3cc(C)on3)ccc2OC[C@@H](C)N(C(=O)C2CC2)C[C@H]1C	·	·	·	-0.7	·
CCOC(=O)C1CCN(C2=NC(=O)/C(=C/c3ccc(OC)c(OC)c3)S2)CC1	1.4	-1.8	-8.8	3.1	·
O=C(Nc1ccc2nc(-c3ccc(Br)o3)[nH]c2c1)c1ccco1	-7.4	-2.7	-9.1	6.5*	6.6*
COc1ccc(C(CC(=O)N2CCCCC2)c2c(OC)cc(OC)c3c(-c4ccccc4)cc(=O)oc23)cc1 (centres undefined)	-4.8	-1.6	-1.3	0.2	·
Cc1nn(-c2ccccc2)c(N2CCCC2)c1/C=N/NC(=O)c1ccccc1O	8.9	4.2	-4.6	1.1	·
Cc1cc(NN)nc(NS(=O)(=O)c2ccccc2)n1	·	·	-0.1	1.3	·
CCCN1CCCCC(NC(=O)c2cccs2)C1=O (centres undefined)	·	·	·	-0.4	·
Nc1ccc(Cl)c(-c2nc3ncccc3o2)c1	-1.3	-2.7	-1.2	0.2	·
O=C(CSC1CCc2ccccc21)NNC(=O)Nc1ccc(Cl)cc1 (centres undefined)	·	·	·	0.1	·
O=C(Nc1cccc(C(F)(F)F)c1)c1ccc2sc([C@@H]3O[C@H](CO)[C@H](O)[C@H](O)[C@H]3O)nc2c1	·	·	-3.2	0.8	·
COc1ccc(-c2cc(C(F)(F)F)nc(S(C)(=O)=O)n2)cc1	-7.1	-10.1	-8.9	5.4*	1.7
O=C(c1ccc2c(c1)OCO2)N1CCN(S(=O)(=O)c2ccc(Br)cc2Cl)CC1	7.1	-0.3	-4.0	-0.1	·
Cc1ccc2nc(NC(=O)c3ccc(Br)o3)sc2c1	-6.1	-1.9	-6.6	-0.3	·
O=C(N/N=C/c1ccc[nH]1)c1ccc(O)cc1	-3.6	15.0	-3.1	5.3*	3.6
COCc1cc(C)nc(N/N=C/c2ccc(-c3ccc(Cl)cc3[N+](=O)[O-])o2)c1C#N	6.5	7.6	-4.4	6.4*	2.0
O=C(CC1CCCC1)N[C@@H](Cc1cccnc1)C(=O)N1CCC[C@H]1C(=O)NC1CCCC1	·	·	·	0.0	·
CSc1ccc(/C=N/NC(=O)c2ccc(O)cc2)cc1	-7.9	-7.0	-7.2	7.9*	5.8*
COc1cc(/C=N/NC(=O)c2cc(-c3ccc4c(c3)OCO4)n[nH]2)ccc1O	-10.2	-2.8	-11.2	5.5*	3.3
O=C(CCCN1C(=O)c2cccc3cccc(c23)C1=O)N1CCN(c2ccccc2O)CC1	0.3	0.6	2.4	5.1*	1.7
